This note sets out measurements from ChEMBL document CHEMBL3988442, “University of Dundee, Small-Polar-MMV Screening Library” (2021).

Hit rate of the full screen: of about 67,000 compounds, about 300 (0.45%) showed an effect of 50% or more. The entries come from a sample that favours strong results as a whole.

The target of this assay is Polyketide synthase Pks13 (Mycobacterium tuberculosis (strain ATCC 25618 / H37Rv)) (UniProt I6X8D2). In words: Mycobacterium tuberculosis Polyketide synthase 13 Thioesterase (PKS13). Format: functional. On the set-up: scale not given: in the data most compounds retested in dose-response had high values. Particulars: 30 µM.
Polyketide synthase Pks13 (Mycobacterium tuberculosis (strain ATCC 25618 / H37Rv)), sequence (I6X8D2 whole entry): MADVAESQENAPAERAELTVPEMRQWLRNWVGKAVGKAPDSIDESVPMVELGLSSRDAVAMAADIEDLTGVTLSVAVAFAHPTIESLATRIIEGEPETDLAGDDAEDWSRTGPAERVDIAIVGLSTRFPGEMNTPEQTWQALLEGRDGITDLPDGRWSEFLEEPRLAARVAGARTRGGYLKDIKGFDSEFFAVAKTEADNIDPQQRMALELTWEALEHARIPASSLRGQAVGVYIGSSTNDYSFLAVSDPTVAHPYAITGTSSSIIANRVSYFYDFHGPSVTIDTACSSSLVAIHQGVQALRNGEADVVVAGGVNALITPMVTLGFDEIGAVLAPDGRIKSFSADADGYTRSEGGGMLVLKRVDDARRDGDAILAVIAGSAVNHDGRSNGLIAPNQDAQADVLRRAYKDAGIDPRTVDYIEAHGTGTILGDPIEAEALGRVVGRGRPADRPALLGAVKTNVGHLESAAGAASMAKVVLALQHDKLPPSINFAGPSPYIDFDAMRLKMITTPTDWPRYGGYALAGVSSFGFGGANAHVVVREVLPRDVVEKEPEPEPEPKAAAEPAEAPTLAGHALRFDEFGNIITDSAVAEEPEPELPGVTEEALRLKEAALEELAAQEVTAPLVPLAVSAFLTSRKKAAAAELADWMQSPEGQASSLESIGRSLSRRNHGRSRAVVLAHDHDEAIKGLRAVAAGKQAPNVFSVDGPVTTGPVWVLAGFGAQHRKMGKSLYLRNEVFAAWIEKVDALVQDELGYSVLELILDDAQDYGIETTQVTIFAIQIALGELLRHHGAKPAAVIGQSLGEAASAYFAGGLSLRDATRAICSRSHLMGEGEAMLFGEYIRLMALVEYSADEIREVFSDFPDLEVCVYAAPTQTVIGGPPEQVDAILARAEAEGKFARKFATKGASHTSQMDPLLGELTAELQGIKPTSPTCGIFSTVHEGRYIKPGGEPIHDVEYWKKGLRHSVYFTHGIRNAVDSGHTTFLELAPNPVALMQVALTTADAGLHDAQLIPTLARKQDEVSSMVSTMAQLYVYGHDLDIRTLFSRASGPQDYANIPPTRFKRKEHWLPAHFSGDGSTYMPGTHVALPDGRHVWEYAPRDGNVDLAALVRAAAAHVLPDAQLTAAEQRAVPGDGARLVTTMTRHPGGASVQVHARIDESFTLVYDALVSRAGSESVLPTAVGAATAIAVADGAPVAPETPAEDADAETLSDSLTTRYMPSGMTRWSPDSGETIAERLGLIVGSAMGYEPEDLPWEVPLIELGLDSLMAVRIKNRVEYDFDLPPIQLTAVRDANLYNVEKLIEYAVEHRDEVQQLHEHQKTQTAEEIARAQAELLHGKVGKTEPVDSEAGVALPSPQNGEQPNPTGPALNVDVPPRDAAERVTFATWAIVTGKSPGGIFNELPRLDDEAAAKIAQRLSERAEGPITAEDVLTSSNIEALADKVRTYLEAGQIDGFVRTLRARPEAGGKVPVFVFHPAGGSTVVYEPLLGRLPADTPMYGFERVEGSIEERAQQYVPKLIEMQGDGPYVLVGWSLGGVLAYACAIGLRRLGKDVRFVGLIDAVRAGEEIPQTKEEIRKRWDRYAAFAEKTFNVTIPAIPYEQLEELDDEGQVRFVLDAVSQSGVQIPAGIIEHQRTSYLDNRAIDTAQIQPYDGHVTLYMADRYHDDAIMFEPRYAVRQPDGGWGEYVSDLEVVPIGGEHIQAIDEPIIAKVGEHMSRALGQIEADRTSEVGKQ
Regarding `CN(C)C(=O)N1CC[C@]2(O)CCN(C(=O)c3ccc(C#N)nc3)C[C@@H]2C1`, the Percent Effect is -13.4%.
Regarding `O=C(O)C1c2nc[nH]c2CCN1Cc1cc(-c2ccccc2)no1` (centres undefined), the Percent Effect was determined as -11.2%.
Regarding `COc1ccc2nc(C3CC3)cc(C(=O)NCc3noc(C)n3)c2c1`, the Percent Effect was 83.5%.
Regarding `Cn1ccc(C(=O)NCc2cccc(Cn3ccnc3)c2)cc1=O`, the Percent Effect is -52%.
On to `CNc1ncc(CN(C)C(=O)c2cccc(-n3cccn3)c2)cn1`, for which the Percent Effect was -5.61%.
Next, `Cc1ccc2cc(CNCCCN3CCOCC3)c(=O)[nH]c2c1C`: 62.3%.
Consider `C[C@@H]1C[C@@H]2CCN(C(=O)c3ccncn3)C[C@H]2O1`, for which the Percent Effect was found to be -3.96%.
Regarding `COC(=O)NCC(=O)NCC(C)(C)c1cccc(Br)c1`, the Percent Effect is -17.5%.
Next, `CC(C)CN1CC[C@@H]2[C@@H]1CCN2C(=O)N(C)C`: -18.3%.
As for `Cn1cc(-c2cc(C(F)F)n3nc(CCC(=O)O)nc3n2)cn1`, the figure is 51.2%; as for `CO[C@H]1CC[C@H]2[C@H]1OCCN2C(=O)c1ccc(C)nc1`, -32.1%; as for `O=C(c1ccc(F)cc1)N1C[C@H]2CCC[C@@]2(COCc2ccccn2)C1`, -35.6%.
`CCS(=O)(=O)N1CCc2cc(C(=O)NC)c(NCC(C)C)nc2CC1`: the Percent Effect was -68.6%.
Next, `O=C(NC1CCC1)[C@H]1C[C@@H]2CN(C(=O)Nc3ccc(F)cc3)C[C@H]1O2`: 5.75%.
Next, `Cn1cc(-c2ccnc(NCC3CCN(Cc4ccccc4)C3)n2)cn1` (centres undefined): 60.9%; `O=C(c1cnccn1)N1CCN2C[C@H](Oc3cccnc3)C[C@H]2C1`: -12.6%; `Cc1nc(CNC(=O)N2CCN(c3ccc(Cl)cn3)CC2)no1`: 7.54%.
For `CN1CC2(CCCN(Cc3nnc(-c4ccccc4)o3)CC2)OC1=O` (centres undefined), the Percent Effect was -7.32%.
For `Cc1ccc(OCc2occc2C(=O)N2C[C@@H]3[C@@H](CN(C)C)[C@@H]3C2)cc1`, the Percent Effect is -36.4%.
Next, `O=C(CCn1cncn1)N1C[C@H]2CC[C@@H]1CN(Cc1ccncc1)C2`: 0.614%.
Regarding `Cc1c(C2=NS(=O)(=O)N(C)C(C(=O)Nc3ccc(Br)cc3)=C2)cnn1C`, the Percent Effect is 47%.
Take `COc1ccccc1N1CCC(CNS(=O)(=O)c2cccc(C#N)c2)C1` (centres undefined): the Percent Effect came to 50.9%.
As for `O=C(O)[C@]12CCCN(Cc3ccncc3)[C@@H]1CCN(c1cnccn1)C2`, the figure is -7.13%; as for `CCOc1c(Br)cc(/C=C/c2ncc(C(=O)O)s2)cc1OC`, -5.74%; as for `COc1cccc(C(=O)N2CCc3c(nc(N)[nH]c3=O)C2)c1OC`, -13.9%.
Regarding `CNC(=O)[C@H]1C[C@@H]2CN(S(=O)(=O)c3ccc(OC)cc3)C[C@@H]2N1C`, the Percent Effect is -0.271%.
Next, `c1csc(-c2noc(CCCN3CCCC3Cn3cncn3)n2)c1` (centres undefined): 111%; `Cc1nc(CN2C(=O)CC[C@@H]3[C@H]2CCN3C(=O)C2CCOCC2)cs1`: -22.6%; `O=C(Cc1ccccn1)N1CCN2C[C@H](Oc3cccc(F)c3)C[C@H]2C1`: -20.8%.
Next, `Fc1cnc(N2C[C@@H](OCC3CCOCC3)[C@H]3OCCC[C@H]32)nc1`: -17.1%.
As for `Cc1nnc([C@@H]2CC[C@@H]3[C@@H](CCN3S(=O)(=O)c3cccnc3)O2)o1`, the Percent Effect is -18.5%.
As to `O=C(CC(F)(F)F)N1C[C@H]2CN(CC3CC3)C(=O)[C@H]2C1`, the Percent Effect is -30.7%.
As for `O=C(NCCCO)C1(N2CCCCC2)Cc2ccccc2C1`, the figure is -29.6%; as for `O=C(c1ccc(F)cc1)N1C[C@@H]2CN(c3ncccn3)C[C@@H]2C1`, -16.8%.
Next, `Cn1c(NCC(=O)N2CCCC2)c(C#N)c(=O)n(C)c1=O`: 51.5%.
With `COCCN1C[C@H]2CCN(C(=O)c3cc(C)on3)CC[C@H]2S1(=O)=O`, the Percent Effect is -423%.
As for `COc1cccc(CNC[C@@]2(COc3cccnc3)C[C@@H](O)[C@@H](O)C2)c1`, the figure is 3.65%.
With `Cn1ncc(C(=O)OCC2CCN(c3ccccc3)C2)c1C(F)F` (centres undefined), the Percent Effect worked out at 11.4%.
Take `CNC(=O)c1cc2c(nc1NCC(C)C)CCN(C)CC2`: the Percent Effect was 49.9%.
For the compound `CCc1nc2n(n1)CC(NCc1ncc(-c3ccccc3)o1)CC2` (centres undefined), the Percent Effect stood at 108%.
`Cc1ncc(C(=O)OCC2CCN(c3ccccc3)C2)s1` (centres undefined): the Percent Effect was 39.2%.
As for `Cc1ccc(N2C[C@@H]3OCCN(CC4CC4)[C@@H]3C2)nn1`, the figure is 0.27%.
For `COCc1nc(C(=O)N2CCCC2c2cccc(C)c2)cs1` (centres undefined), the Percent Effect is -1.31%.
Next, `CC(NC(=O)N1CCC(CO)CC1)c1csc2ccccc12` (centres undefined): 53%; `COc1cccc(-c2noc(-c3ccc(NCCCO)nc3)n2)c1OC`: 40.8%; `O=C(CO[C@@H]1CC[C@H]2[C@H]1OCCN2c1ncccn1)N1CCCC1`: -31.3%.
For the compound `Cc1nc(C)n(C2CCCN(C(=O)c3ccccc3C)C2)n1` (centres undefined), the Percent Effect turned out to be -12.6%.
As for `CN(C)C(=O)CN1C[C@@H]2CC[C@H](C1)N(C(=O)CCn1cncn1)C2`, the figure is -4.82%; as for `Cc1nc(C)n(C2CCCN(C(=O)c3nc(C)n4ccccc34)C2)n1` (centres undefined), 93.6%.
As for `O=C(NC1CC1)[C@H]1C[C@H]2OCC[C@H]2N(Cc2cccnc2)C1`, the figure is 1.16%; as for `CS(=O)(=O)NC[C@]12COC[C@H]1CN(C(=O)CCc1ccccc1)C2`, -0.91%.
As for `Cn1ncc2c1CN(Cc1ccc(F)cc1)CC2COCC1CC1` (centres undefined), the figure is -20.5%; as for `CC(C)CN1C(=O)CO[C@@H]2CN(C(=O)N3CCOCC3)C[C@H]21`, -27.7%; as for `CCOC(=O)CNC(=O)NCc1cc(C)n(-c2ccccc2OC)c1C`, 50%.
`COCCN1C(=O)CC[C@@H]2[C@@H]1CCN2Cc1c(C)noc1C`: the Percent Effect came out at 2.01%.
For `CCC(=O)N1CCN(C(=O)c2cn3ccsc3n2)[C@H]2CS(=O)(=O)C[C@H]21`, the Percent Effect was -15.8%.
As to `CCOC(=O)CNC(=O)NCc1cc(C)n(-c2ccc(OC)cc2)c1C`, the Percent Effect is 10.9%.
Take `CN(C)CC(=O)N1Cc2nc(C(=O)NCc3ccccc3)oc2C1`: the Percent Effect is 72.3%.
Consider `CCNc1nc(-c2cccnc2)c(-c2ccnc(NCCO)n2)s1`, for which the Percent Effect is 37.6%.
For the compound `Cc1cnc(N2C[C@@H]3[C@@H](C2)OCC(=O)N3CCN(C)C)nc1`, the Percent Effect is 3.47%.
`CCS(=O)(=O)N1CC[C@H]2OCC[C@@]2(c2nnc(C)o2)C1`: the Percent Effect is -32.8%.
As for `CC1=N[C@@]2(CC[C@@H]3CN(S(=O)(=O)C4CC4)C[C@@H]32)C(=O)N1CC(C)C`, the figure is -51.1%.
Turning to `O=C(c1ccnnc1)N1CCN2C[C@H](Oc3cccnc3)C[C@H]2C1`, the Percent Effect is -17.2%.
For `c1cncc(COC[C@H]2CC[C@H]3[C@H](CCN3Cc3cccs3)O2)c1`, the Percent Effect was found to be -37.9%.
Next, `O=C1[C@H]2CC[C@H](CN(c3ncnc4ccsc34)C2)N1CC1CC1`: 90.8%; `O=C(Nc1nc2c(s1)CN(S(=O)(=O)C1CC1)CC2)c1ccc(Cl)s1`: 13.8%; `CCS(=O)(=O)NCC1CCN(c2cnccn2)CC1`: -18.7%.
As for `CS(=O)(=O)N1CC[C@H]2OCC[C@@]2(C(=O)NCc2ccccn2)C1`, the figure is -5.05%; as for `CN1C[C@@H](C(=O)NC(C)(C)C)[C@@]2(CCc3ccccc3C(=O)N2)C1`, 1.71%.
